The text below walks through data of PubChem BioAssay (NCATS).

Assay [1] has as its target Lysosomal acid glucosylceramidase (Homo sapiens) (UniProt P04062). Put plainly: Glucocerebrosidase-p2 (AID 348; in the data active = potency below about 10 µM; also: potency is read from the fitted curve at half-maximal effect). The note with it: purified GBA, blue fluorogenic substrate, 40 min. In short, it runs like this: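 Normal human glucocerebrosidase (0.2 nM) with blue fluorogenic substrate (80 uM final) in citrate/phosphate pH 5.9 with 10mM sodium taurocholate, 0.01% tween-20; 40 min RT, NaOH/glycine stop; fluorescence Ex 365/Em 440; AC50 from a titration from 0.6 nM upwards.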

The nature of assay [2]: AP1 Signaling Pathway (AID 357).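 Also: ME-180 reporter cells stimulated with EGF at its EC50 level; % is scaled to controls: 0 for no effect and ±100 for the full control effect.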 Conditions: ME-180 AP-1-bla reporter, EGF-induced, beta-lactamase ratio, 5 h; at 7.69 µM (top of the series) unless noted. In short, it runs like this: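 Beta-lactamase reporter under AP-1 response element, ME-180 background. Stimulus: EC50 EGF. Compound exposure 5 h, 37 °C. Detection: CCF4, 2.5 h RT, 460/530 nm. Values: AC50 from titration.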

A short description of assay [3]: NFAT Signaling Pathway (AID 444).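 Also: carbachol stimulus at about its EC50 of 1 µM final; % is scaled to controls: 0 for no effect and ±100 for the full control effect.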 Conditions: Jurkat NFAT-bla M1, carbachol, beta-lactamase ratio, 5 h; at 7.69 µM (top of the series) unless noted. In a few lines: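 Jurkat cells carrying an NFAT-driven β-lactamase reporter and co-transfected muscarinic M1 receptor were treated with compound plus carbachol (1 uM final, an EC50 level) for 5 h at 37 °C. CCF4 loading followed for 1 h at RT; 460/530 nm ratio gave %activity.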

Assay [4] can be described thus: Stat Signaling Pathway (AID 446).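 Also: ME-180 cervical cancer cells given 40 pM IL-6 alongside compound; SIE-controlled beta-lactamase reporter measured as 460/530 nm FRET emission ratio; % is scaled to controls: 0 for no effect and ±100 for the full control effect.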 Conditions: ME-180 (cervical carcinoma) SIE beta-lactamase reporter, IL-6 stimulated, 5 h; at 7.69 µM (top of the series) unless noted. In a few lines: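 FRET read-out (405 nm excitation, 460/530 nm emission) of a beta-lactamase reporter under a STAT-inducible element in ME-180 cervical carcinoma cells. Cells with compound receive 40 pM IL-6 for 5 h. Values are normalised to AC90 stimulation and AC90 JAK-inhibitor controls.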

Assay [5] deals with Glucocorticoid receptor (Homo sapiens) (UniProt P04150). Put plainly: GR-GFP Redistribution (AID 450;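 active = compounds whose dose series gives a full or clear partial fitted curve of increased nuclear translocation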; also: potency is read from the fitted curve at half-maximal effect). Conditions: U2OS GR-GFP nuclear translocation, laser cytometry, 2 h.
Assay [6] has the same target. Put plainly: GR-EFC Redistribution (AID 451; calls by dose curve; also: potency is read from the fitted curve at half-maximal effect). Conditions: CHO-K1 GR-EFC translocation, beta-gal luminescence, 2 h. In a few lines: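 CHO-K1 cells stably expressing nuclear-localized β-gal enzyme acceptor and GR fused C-terminally to the enzyme donor fragment; ligand-driven nuclear translocation restores β-gal by complementation. Compounds titrated up to 46 uM final, 2 h at 37 °C; luminescence read.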

In assay [7] the target is Mitogen-activated protein kinase 10 (Mus musculus) (UniProt Q61831). Briefly: JNK3 AlphaScreen Assay (AID 530).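 Also: kinase came from lysate of stimulated human HepG2 cells; signal reports phosphorylation of biotinylated GST-cJun 1-79 at Ser73 with 10 µM ATP; % is scaled to controls: 0 for no effect and ±100 for the full control effect.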 Conditions: JNK3 lysate, c-Jun phosphorylation; series mostly up to 11.4 µM. In a few lines:
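Biotinylated GST-cJun(1-79) served as substrate for JNK3 in HepG2 lysates stimulated with IL-1beta and TNF-alpha. ATP was 10 uM final, pH 7.6. Ser73 phosphorylation was quantified by AlphaScreen (680 nm excitation).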

Assay [8] concerns the target 3',5'-cyclic-AMP phosphodiesterase 4B (Homo sapiens) (UniProt Q07343). Briefly: qHTS Assay for Inhibitors of PDE-IV (AID 607; active = well fitted activation curve with a large enough effect in the main read-out, with a control signal flat, not every such curve was filed as active; also: % of control where 0% means no effect). Conditions: HEK293 ACTOne CNG channel cells, membrane potential fluorescence; series mostly up to 22.9 µM. In short, it runs like this: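 Cell-based read-out of cAMP via a modified cyclic nucleotide-gated channel and membrane potential dye (535/590 nm) in HEK293 cells expressing PDE4 endogenously. Compounds tested up to 22.9 uM final; 100 uM RO 20-1724 reference.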

Values without a mark were called inactive. Records with an inconclusive call do not appear. Calls of active or inactive are those of the source. Unless noted, calls follow the shape of the dose curve; as a rule, active = well fitted curve in either direction with a large enough effect (not every such curve was filed as active); inconclusive = small, poorly fitted or top-dose-only effect, or another doubt; inactive = flat fitted curve, though single readings scatter.

3',5'-cyclic-AMP phosphodiesterase 4B (Homo sapiens), sequence (Q07343 whole entry, looked up): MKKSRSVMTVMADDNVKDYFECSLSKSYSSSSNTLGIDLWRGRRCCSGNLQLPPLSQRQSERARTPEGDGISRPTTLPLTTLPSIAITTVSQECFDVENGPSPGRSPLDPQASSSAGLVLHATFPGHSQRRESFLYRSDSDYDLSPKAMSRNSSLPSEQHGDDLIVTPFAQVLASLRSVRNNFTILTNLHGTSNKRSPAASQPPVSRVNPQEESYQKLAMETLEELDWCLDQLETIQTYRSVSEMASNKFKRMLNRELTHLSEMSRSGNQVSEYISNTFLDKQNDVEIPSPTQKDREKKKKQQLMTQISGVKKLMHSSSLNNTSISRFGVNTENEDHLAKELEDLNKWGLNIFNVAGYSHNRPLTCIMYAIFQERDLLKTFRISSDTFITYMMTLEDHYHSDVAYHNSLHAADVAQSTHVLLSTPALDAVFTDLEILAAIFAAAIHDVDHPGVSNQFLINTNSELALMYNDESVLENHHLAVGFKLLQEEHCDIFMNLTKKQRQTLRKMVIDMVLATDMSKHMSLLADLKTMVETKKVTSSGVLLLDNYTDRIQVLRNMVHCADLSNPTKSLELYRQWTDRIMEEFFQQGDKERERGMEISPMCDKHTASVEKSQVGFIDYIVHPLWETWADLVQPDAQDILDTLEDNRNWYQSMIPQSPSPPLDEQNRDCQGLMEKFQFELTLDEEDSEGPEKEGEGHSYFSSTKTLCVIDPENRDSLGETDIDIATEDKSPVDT
Glucocorticoid receptor (Homo sapiens), sequence (P04150 whole entry, looked up, the tested form may be a part): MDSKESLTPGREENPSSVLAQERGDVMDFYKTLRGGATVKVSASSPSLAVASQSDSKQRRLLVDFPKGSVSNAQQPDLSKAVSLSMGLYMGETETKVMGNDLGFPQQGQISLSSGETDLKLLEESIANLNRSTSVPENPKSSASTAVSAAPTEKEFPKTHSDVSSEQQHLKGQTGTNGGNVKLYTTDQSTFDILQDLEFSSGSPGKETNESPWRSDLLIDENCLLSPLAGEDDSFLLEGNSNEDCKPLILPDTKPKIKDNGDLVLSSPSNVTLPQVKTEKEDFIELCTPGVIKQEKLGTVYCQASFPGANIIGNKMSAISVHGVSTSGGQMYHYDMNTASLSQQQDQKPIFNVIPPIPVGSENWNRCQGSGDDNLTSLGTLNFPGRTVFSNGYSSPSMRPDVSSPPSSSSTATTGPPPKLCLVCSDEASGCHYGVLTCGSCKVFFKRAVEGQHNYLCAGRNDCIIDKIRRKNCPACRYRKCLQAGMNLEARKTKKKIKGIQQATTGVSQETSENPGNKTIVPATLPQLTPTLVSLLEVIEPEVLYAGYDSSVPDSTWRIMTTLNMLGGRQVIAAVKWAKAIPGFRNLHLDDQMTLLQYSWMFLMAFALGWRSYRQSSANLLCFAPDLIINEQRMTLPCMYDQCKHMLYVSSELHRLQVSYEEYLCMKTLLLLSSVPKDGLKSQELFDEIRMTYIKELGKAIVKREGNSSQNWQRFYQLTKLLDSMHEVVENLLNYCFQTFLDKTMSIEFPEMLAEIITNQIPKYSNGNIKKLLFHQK
Lysosomal acid glucosylceramidase (Homo sapiens), sequence (P04062 whole entry, looked up): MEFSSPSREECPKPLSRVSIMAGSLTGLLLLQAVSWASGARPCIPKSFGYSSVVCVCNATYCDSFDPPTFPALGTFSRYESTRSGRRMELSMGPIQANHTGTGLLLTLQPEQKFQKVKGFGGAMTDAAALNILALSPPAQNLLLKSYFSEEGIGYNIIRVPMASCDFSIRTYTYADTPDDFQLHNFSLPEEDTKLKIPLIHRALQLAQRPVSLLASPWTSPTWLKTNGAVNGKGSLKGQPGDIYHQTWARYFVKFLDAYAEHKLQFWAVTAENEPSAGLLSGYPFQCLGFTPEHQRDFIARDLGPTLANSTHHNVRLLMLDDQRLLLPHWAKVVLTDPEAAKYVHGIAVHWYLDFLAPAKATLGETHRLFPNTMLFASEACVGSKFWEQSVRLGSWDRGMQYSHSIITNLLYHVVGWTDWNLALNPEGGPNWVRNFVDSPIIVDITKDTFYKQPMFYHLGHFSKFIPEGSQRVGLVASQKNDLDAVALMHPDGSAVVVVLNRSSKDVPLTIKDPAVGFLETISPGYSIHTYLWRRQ

Regarding `c1ccc(CN2CCC3(CC2)SSC2(CCN(Cc4ccccc4)CC2)SS3)cc1`, the Potency is > 11.4 µM in assay [1], > 46 µM in assay [5] and > 9.22 µM in assay [6]. Further, the activity change, negative = inhibition in assay [2] is 3.33%; in assay [3], 3.92%. The activity, negative = inhibition in assay [4] is -1.41%. For the same compound, the Potency result in assay [7] and in assay [8] was “inactive” each time.

Consider `COc1cc(NCC[C@@H]2CCCCN2)c2ncccc2c1`, for which the Potency in assay [1] is > 11.4 µM; in assay [5], > 46 µM; in assay [6], > 9.22 µM. Further, the values for the activity change, negative = inhibition in assay [2] and in assay [3] were 28.5% and -23.9%, respectively. In addition, the activity, negative = inhibition in assay [4] was 13.7%. In addition, the Potency entry in assay [7] and in assay [8] was “inactive” throughout.

On to `O=C(O)c1ccncc1.O=C(O)c1ccncc1.[NH2-].[NH2-].[Pt]`, for which the Potency in assay [1] was > 11.4 µM; in assay [5], > 46 µM; in assay [6], > 9.22 µM. In addition, the activity change, negative = inhibition in assay [2] was -4.3%; in assay [3], 8.19%. In addition, in assay [4], the activity, negative = inhibition is 2.8%. The Potency entry in assay [7] and in assay [8] was “inactive” in each case.

Consider `NC(N)=NC(N)=Nc1ccc(C(=O)O)cc1`, for which the Potency was > 11.4 µM in assay [1], > 46 µM in assay [5] and > 9.22 µM in assay [6]. In addition, the activity change, negative = inhibition in assay [2] is 7%; in assay [3] it was 6.33%. The activity, negative = inhibition in assay [4] is 16.2%. Further, the Potency result in assay [7] and in assay [8] was “inactive” in each case.

In the case of `Nc1c(S(=O)(=O)O)cc(S(=O)(=O)O)c2ccc(N=Nc3ccccc3)c(O)c12`, the Potency in assay [1] was > 11.4 µM; in assay [5], 2.59 µM (active); in assay [6], > 9.22 µM. The activity change, negative = inhibition in assay [2] was 1.28%; in assay [3] it was -3.14%. In assay [4], the activity, negative = inhibition is -2.56%. Moreover, the Potency result in assay [7] and in assay [8] was “inactive” throughout.

Regarding `Cc1[nH]c(C)c(CN(C)C)c1CN(C)C`, the results for the Potency in assay [1], in assay [5] and in assay [6] were > 11.4 µM, > 46 µM and > 9.22 µM, respectively. Further, the activity change, negative = inhibition in assay [2] is -2.51%; in assay [3], -26.2%. In addition, in assay [4], the activity, negative = inhibition was 12.9%. For the same compound, the Potency result in assay [7] is “inactive”.

Consider `CC1(C)CC(Nc2ccc(Nc3ccccc3)cc2)CC(C)(C)N1`, for which the Potency in assay [1] is > 11.4 µM; in assay [5] it was > 46 µM; in assay [6], > 9.22 µM. In addition, the activity change, negative = inhibition in assay [2] is -24.4%; in assay [3], 6.65%. Besides, in assay [4], the activity, negative = inhibition was -6.18%. For the same compound, the Potency entry in assay [7] and in assay [8] was “inactive” in each case.

As for `CC1=C(/C=C\C(=O)O)C(C)(C)CCC1`, the Potency is > 11.4 µM in assay [1], > 46 µM in assay [5] and > 9.22 µM in assay [6]. The figures for the activity change, negative = inhibition in assay [2] and in assay [3] were 4.18% and 11.9%, respectively. In addition, in assay [4], the activity, negative = inhibition was 0.469%. Besides, the Potency entry in assay [7] and in assay [8] was “inactive” each time.

Take `O=C(O)CSc1ccc(N=C=S)cc1`: the Potency in assay [1] is > 11.4 µM; in assay [5], > 46 µM; in assay [6] it was > 9.22 µM. Moreover, the activity change, negative = inhibition in assay [2] was 7.13%; in assay [3] it was 27.9%. In addition, the activity, negative = inhibition in assay [4] was 5.22%. In addition, the Potency result in assay [7] and in assay [8] was “inactive” throughout.

In the case of `O=C(O)CCc1ccc(-c2ccccc2)[nH]1`, the results for the Potency in assay [1], in assay [5] and in assay [6] were > 11.4 µM, > 46 µM and > 9.22 µM, respectively. Further, the activity change, negative = inhibition in assay [2] is 2.27%; in assay [3], 13.2%. Also, the activity, negative = inhibition in assay [4] is 1.73%. The Potency result in assay [7] and in assay [8] was “inactive” each time.

On to `O=C1c2ccccc2-c2ccc(N=[N+]([O-])c3ccc4c(c3)C(=O)c3ccccc3-4)cc21`, for which the Potency in assay [1] is > 11.4 µM; in assay [5], > 46 µM; in assay [6] it was > 9.22 µM. In addition, the activity change, negative = inhibition in assay [2] was 5.38%; in assay [3], 10.2%. Also, the activity, negative = inhibition in assay [4] is 7.21%. Also, the Potency result in assay [7] and in assay [8] was “inactive” each time.

Consider `NCCOc1ccccn1`, for which the Potency was > 11.4 µM in assay [1], > 46 µM in assay [5] and > 9.22 µM in assay [6]. The activity change, negative = inhibition in assay [2] is 10%; in assay [3] it was 1.74%. Moreover, the activity, negative = inhibition in assay [4] is -2.14%. Moreover, the Potency result in assay [7] and in assay [8] was “inactive” throughout.

`CC1(C)CC(=O)C(C(c2cccc(O)c2O)C2C(=O)CC(C)(C)CC2=O)C(=O)C1`: the Potency in assay [1] is > 11.4 µM; in assay [5], > 46 µM; in assay [6], > 9.22 µM. For the same compound, the activity change, negative = inhibition in assay [2] was -0.68%; in assay [3], 2.55%. In addition, in assay [4], the activity, negative = inhibition is 1.05%. The Potency entry in assay [7] and in assay [8] was “inactive” in each case.

`Cn1c(=S)c2[nH]c(SCCN3C(=O)c4ccccc4C3=O)nc2n(C)c1=O`: the Potency in assay [1] is > 11.4 µM; in assay [5], > 46 µM; in assay [6], > 9.22 µM. Besides, the values for the activity change, negative = inhibition in assay [2] and in assay [3] were 0.578% and -4.22%, respectively. Also, the activity, negative = inhibition in assay [4] is 2.07%. In addition, the Potency result in assay [7] and in assay [8] was “inactive” in each case.

For the compound `CN(/N=C\c1ccccc1O)c1ccc2ccccc2n1`, the Potency in assay [1] is > 11.4 µM; in assay [5], > 46 µM; in assay [6], > 9.22 µM. Also, the activity change, negative = inhibition is -2.44% in assay [2] and -9.81% in assay [3]. In addition, the activity, negative = inhibition in assay [4] was 1.98%. Moreover, the Potency result in assay [7] and in assay [8] was “inactive” in each case.

Consider `CC(C)=N[C@H](C(=O)O)C(C)(C)S`, for which the Potency in assay [1] is > 11.4 µM; in assay [5] it was > 46 µM; in assay [6], > 9.22 µM. Moreover, the values for the activity change, negative = inhibition in assay [2] and in assay [3] were 10% and 3.46%, respectively. Also, in assay [4], the activity, negative = inhibition was 6.64%. Also, the Potency entry in assay [7] and in assay [8] was “inactive” in each case.
